AmpC inh no detg: AmpC beta-lactamase inhibition without detergent. P00811. AmpC nitrocefin hydrolysis, absorbance 480 nm, 0.0001% Triton. 330,000 tested, 0.52% active. Potency, µM (highest dose often 57.1 µM), for inactives: at the top dose activity change, negative = inhibition, usual class: inhibitors;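 further: plate controls were no compound for no effect and no enzyme for full effect; nearly all actives have a fitted effect of over 20% in size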
Target sequence (P00811 whole entry, looked up): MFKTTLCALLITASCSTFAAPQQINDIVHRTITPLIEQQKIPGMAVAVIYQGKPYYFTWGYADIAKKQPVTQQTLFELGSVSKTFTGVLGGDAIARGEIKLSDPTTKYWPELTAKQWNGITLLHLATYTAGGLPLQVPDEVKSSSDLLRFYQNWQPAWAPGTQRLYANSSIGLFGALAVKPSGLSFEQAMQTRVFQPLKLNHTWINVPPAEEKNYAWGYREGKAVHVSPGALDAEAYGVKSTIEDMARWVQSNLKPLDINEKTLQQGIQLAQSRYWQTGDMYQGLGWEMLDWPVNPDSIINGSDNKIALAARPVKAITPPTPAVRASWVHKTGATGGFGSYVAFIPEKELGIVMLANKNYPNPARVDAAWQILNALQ
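20 mM phosphate pH 7.0 + 0.01% (detergent screen) or 0.0001% Triton X-100; 5.3 nM AmpC reagent; cpd preinc 15 min RT; nitrocefin (800 uM stock) to start; A480 q20 s × 4 min; Activity was normalised to no-enzyme and no-compound control wells.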
FBPA Giardia inh: Giardia lamblia aldolase inhibition. purified Giardia FBPA. AID 2451. 290,000 tested, 0.71% active. Potency, µM (highest dose often 59.6 µM), for inactives: at the top dose activity, negative = inhibition, actives largely listed as inhibitors. A8B2U2; further: nearly all actives have a fitted effect of over 55% in size
Target sequence (A8B2U2 whole entry, looked up): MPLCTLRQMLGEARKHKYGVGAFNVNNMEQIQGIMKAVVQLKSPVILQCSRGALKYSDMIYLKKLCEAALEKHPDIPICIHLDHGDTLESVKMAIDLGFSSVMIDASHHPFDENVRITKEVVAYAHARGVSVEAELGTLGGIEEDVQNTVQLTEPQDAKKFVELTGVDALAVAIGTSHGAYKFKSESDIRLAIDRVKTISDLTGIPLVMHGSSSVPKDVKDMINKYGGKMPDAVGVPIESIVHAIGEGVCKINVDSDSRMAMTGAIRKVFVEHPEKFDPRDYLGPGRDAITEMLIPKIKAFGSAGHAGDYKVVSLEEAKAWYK
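Giardia FBPA (40 nM reagent) was preincubated 10 min at RT with compound (up to 57.5 uM final), then substrate plus GAPDH/TPI/NAD/arsenate coupling system with diaphorase/resazurin was added; resorufin fluorescence (525/598 nm) was read after 20 min.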
Sm TGR block: inhibitors of Schistosoma mansoni thioredoxin glutathione reductase | Potency, µM (highest dose often 114 µM), inactives show at the highest dose activity change, negative = inhibition, hits mostly inhibitors | purified TGR, DTNB reduction, TNB absorbance 405 nm | Q962Y6 | AID 485364 | 360,000 tested, 3% active; further: nearly all actives have a fitted effect of over 60% in size
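First, TGR (20 nM dispensed) and NADPH were mixed with compound. Second, a 15 min room-temperature incubation followed. Third, further NADPH and then DTNB were added to start the reaction. Finally, TNB absorbance was monitored kinetically.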
AmpC inh detg: blocks E. coli AmpC beta-lactamase in detergent assay; P00811; AmpC hydrolysis of nitrocefin, absorbance 480 nm, 0.01% Triton; Potency, µM (highest dose often 114 µM), for the others: top-dose activity change, negative = inhibition, hits mostly inhibitors; 370,000 tested, 0.041% active; AID 485294;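 further: 0% = no-compound wells and -100% = no-enzyme wells; nearly all actives have a fitted effect of over 25% in size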
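AmpC (5.3 nM in the dispensed reagent) in 20 mM phosphate pH 7.0 with 0.01% (detergent screen) or 0.0001% Triton X-100 was preincubated with compounds for 15 min at room temperature. Nitrocefin was then added from an 800 uM solution, and hydrolysis was followed at 480 nm.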
RE007 growth inh: less growth of the S. pombe RE007 Vpr strain; S. pombe RE007 Vpr strain, BacTiter-Glo ATP luminescence, 24 h; AID 651644; 360,000 tested, 0.21% active; Potency, µM (titrated, usually from 92.2 µM), for the others: at the top dose activity change, negative = less growth, hits mostly inhibitors; active means well fitted falling curve with a large enough effect; inconclusive means small, poorly fitted or top-dose-only effect; inactive means no such curve, though single readings can be large or run the other way; further: nearly all actives have a fitted effect of over 50% in size
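Fission yeast strain RE007, carrying one chromosomally integrated HIV-1 vpr copy, was seeded at OD 0.01 in PMG+AL medium with 23 nL pinned compound. After 24 h at 30 °C and 99% humidity, viability was read by BacTiter-Glo luminescence.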
* marks the source's active call; other numbers are inactive results; ? = inconclusive; / = no result shown; [ ] = remark or other dose. Rows were chosen to be rich in hits. Some 3.4% of all compounds tested hit in one or more screens of this group. Unless noted, the call rests on the fitted dose curve; in most records, active means well fitted curve in the direction sought with a large enough effect; inconclusive means small, poorly fitted or top-dose-only effect, or another doubt; inactive means no such curve, though single readings can be large; an effect the other way counts as inactive or inconclusive. Unless noted, on the % scale 0 is the no-effect control and ±100 the full control effect; potency means the concentration at half of the fitted maximal effect.

SMILES	AmpC inh no detg	FBPA Giardia inh	Sm TGR block	AmpC inh detg	RE007 growth inh
COc1ccc(NC(=O)CSc2nnc(Cc3cccn3C)n2-c2ccc(F)cc2)cc1OC	134.6%	-20.3%	44.7µM*	-13.8%	-6.8%
C=C(C)C(=O)NNc1ccccc1	-1.2%[11.4 µM]	-2.3%	1.58µM*	?	126.0%
O=C(O)CC1(CC(=O)N2CCOCC2)CCCC1	-52.0%	-6.8%	-12.6%	35.5µM*	-13.6%
C=CCN(CC=C)S(=O)(=O)c1ccc(NC(=S)NC(=O)c2ccc(-c3ccccc3)cc2)cc1	-23.3%	-0.7%	-5.6%	-0.7%	2.4%
O=C(COC(=O)CCN1C(=O)c2cccc([N+](=O)[O-])c2C1=O)NCc1ccccc1	2.5%	1.4%	79.4µM*	-16.3%	1.9%
Cc1cc(C(F)(F)F)nc(SCc2ccc(C(=O)O)o2)n1	-30.1%	10.9%	14.1µM*	-9.4%	-9.4%
CC(C)c1cc(NC(=O)CCl)on1	-12.9%[11.4 µM]	-9.1%	12.6µM*	?	9.5%
C=Cc1cccc(NC(=O)c2ccc(NC(=O)c3ccco3)cc2)c1	-9.9%	-0.9%	1.8%	-11.5%	-8.6%
Cc1ccc(S(=O)(=O)Cn2nnnc2C(C)N2CCN(C(=O)c3ccco3)CC2)cc1 (stereo not given)	53.6%	-2.8%	44.7µM*	-13.1%	4.9%
Cc1cc(C)cc(N(C(=O)c2ccc3c(c2)OCO3)C2C=CS(=O)(=O)C2)c1 (stereo not given)	11.6%	4.1%	50.4%	-0.3%	11.6%
COc1ccc(C(C)=O)cc1COC(=O)c1ccc(S(=O)(=O)N(C)C)cc1	62.1%	1.3%	2.51µM*	-5.7%	-9.1%
Cc1cccc(N2C(=O)CC(N3CCN(Cc4ccc(Cl)cc4)CC3)C2=O)c1 (stereo not given)	-10.4%	0.2%	44.7µM*	2.5%	?
Cc1cc(C)c(NC(=O)c2sc3nc(C)[nH]c(=O)c3c2C)c(C)c1	-11.5%	6.4%	13.8%	7.5%	/
O=C(c1ccco1)N1CCN(S(=O)(=O)Cc2ccccc2Cl)CC1	-9.2%[2.29 µM]	6.0%	31.6µM*	-10.7%	12.1%
Cc1ccc(C2CC(=O)N3CN(Cc4ccco4)CSC3=C2C#N)cc1 (stereo not given)	-39.6%	?	0.0%	?	-15.3%
Cc1cc(C)nc(SCc2ccc(C(=O)O)o2)n1	-26.4%	16.5%	-21.4%	?	2.0%
COc1cccc(-n2nc3c(=S)[nH]nc(C)c3c2C)c1	-11.2%	-16.8%	-23.0%	?	0.7%
Cc1ccccc1N1CCN(S(=O)(=O)c2nnc(NC(=O)c3ccccc3)s2)CC1	/	/	-10.9%	2.9%	/
CCOc1ccc(-c2ccc(CO)o2)cc1N	/	/	-0.7%	4.1%	/
O=C(Nc1cccc(-c2cccc(F)c2)c1)C1CCN(Cc2ccco2)CC1	39.5%	/	0.0%	-3.8%	-15.3%
Cc1ccc2c(C(=O)CN3CCOCC3)c(C)[nH]c2c1	-13.3%	1.1%	?	-2.2%	-20.2%
O=C(CN1C(=O)C2C3C=CC(C3)C2C1=O)Nc1nc(SCc2ccc(Cl)cc2)n[nH]1 (stereo not given)	-9.7%	4.3%	-16.8%	?	6.0%
COc1ccc(C2C(C(=O)c3ccco3)=C(O)C(=O)N2CCN2CCOCC2)c(OC)c1 (stereo not given)	-10.6%	/	-34.6%	1.9%	24.2%
Cc1c(Br)c(O)c(Br)c2sc(=O)oc12	20µM*	?	2.82µM*	-3.9%	-16.9%
Cc1ccc(S(=O)(=O)Nn2c(O)c(C=C3N=c4ccccc4=N3)sc2=S)cc1	?	-7.6%	12.6µM*	-2.9%	21.9%
SMILES	AmpC inh no detg	FBPA Giardia inh	Sm TGR block	AmpC inh detg	RE007 growth inh
N#CC(C#N)=Cc1ccc(O)cc1	/	-13.8%	/	/	/
O=C(O)C1CSC(c2coc3ccccc3c2=O)N1 (stereo not given)	-13.8%	-9.6%	2.51µM*	?	39.8µM*
Cc1ccc(S(=O)(=O)CCSc2nc(C)cc(C(F)(F)F)c2C#N)cc1	-22.1%	2.4%	-15.6%	-0.4%	-15.7%
Cc1cc(NC(=O)CSc2nnc(CNC(=O)c3cccc(C(F)(F)F)c3)o2)no1	-13.6%	/	0.0%	-6.6%	1.4%
O=C(C1CCN(Cc2ccccc2)CC1)N1CCCC1	-8.3%	-19.1%	3.7%	-0.6%	19.7%
COc1ccc(-n2c(Cc3cccn3C)nnc2SCC(=O)Nc2ccc(Cl)cc2)cc1	1µM*	-1.4%	50.1µM*	5.5%	-11.7%
COc1ccc(-c2nc(CS(=O)CC(=O)NCCC3=CCCCC3)c(C)o2)cc1 (stereo not given)	102.8%	-2.3%	39.8µM*	-11.5%	-5.9%
Oc1c(Cl)cc(Cl)cc1/C=N/c1nccs1	-55.4%	?	6.31µM*	-10.6%	-19.7%
COc1ccc(/C=C(/CC(=O)Nc2ccccc2)c2nc3ccccc3s2)cc1	-32.8%	-0.1%	1.6%	?	4.4%
O=C(CC1C(=O)NCCN1C/C=C/c1ccccc1)NCCc1ccncc1 (stereo not given)	25.6%	-0.3%	-12.5%	-1.3%	6.9%
COc1ccc(NC(=O)C2CCCCN2S(=O)(=O)c2ccc(F)cc2)cc1 (stereo not given)	3.16µM*	-17.0%	6.3%	12.5%	-12.7%
Cc1c(NC2(C#N)CCCCC2)c(=O)n(-c2ccccc2)n1C	-11.5%	-4.9%	20µM*	3.3%	-3.9%
COc1ccccc1NC(=O)c1c(-c2ccc(C)cc2)nnc2ccccc12	/	/	-9.4%	-0.2%	/
Cc1cc(O)c(-c2cc(O)c(C)cc2O)cc1O	-40.2%	15.8µM*	1.26µM*	?	0.1%
Cc1cc(/C=C2\SC(=S)NC2=O)c(C)n1-c1ccc(O)cc1	11.2µM*	8.3%	-26.7%	-3.5%	0.5%
Nc1c(C(=O)N/N=C/c2cccnc2)oc2nc(-c3ccco3)cc(-c3ccco3)c12	4.2%	-19.7%	12.6µM*	-5.2%	-2.0%
CC(C)N1CSC(=S)N(Cc2ccccc2)C1	61.5%	?	28.2µM*	-11.7%	0.4%
COC(=O)c1ccccc1S(=O)(=O)N1CCn2cccc2C1C (stereo not given)	-43.2%	-13.5%	?	-5.7%	3.4%
